# Six1-Eya2 inh – blocks human Six1 binding to Eya2; AlphaScreen GST-Six1/His-Eya2 binding, biochemical; stronger effect = lower value; activity change, % (concentration not given with the values); 0.56% of 360,000 active; AID 651725; in the data active means activity change below about -65%; inconclusive means mostly about -30% to -63%; further: on the % scale 0 is the no-effect control and ±100 the full control effect
#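 Homogeneous AlphaScreen proximity assay pairing GST-Six1 with His-tagged Eya2 (added as 5X mix: 250 nM and 500 nM) in 50 mM Tris pH 8.0, 300 mM NaCl, 1 mM TCEP. Glutathione donor and nickel acceptor beads; 1 h, 37 °C, dark.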
# G9a inh – inhibitors of human histone lysine methyltransferase G9a; G9a H3K9 monomethylation, AlphaScreen, 2 h; AID 504332; Potency, µM (top dose mostly 102 µM), without a hit: top-dose activity, negative = inhibition, usual class: inhibitors; 8.8% of 350,000 active; further: potency means the concentration at half of the fitted maximal effect; on the % scale 0 is the no-effect control and ±100 the full control effect; nearly all actives have a fitted effect of over 75% in size
#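 Using a bead-based AlphaScreen, monomethylated H3K9 product from 2 h room-temperature reactions (G9a 20 nM, peptide 500 nM, SAM 20 uM) was detected with 0.5 ug/mL rabbit anti-H3K9me1 antibody.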
# JMJD2A Tudor inh – JMJD2A Tudor domain (human) inhibition; O75164; AlphaScreen JMJD2A-Tudor / H3K4me3 peptide binding; Potency, µM (doses to about 114 µM), for inactives: top-dose activity change, negative = inhibition, most hits filed as inhibitors; 4.4% of 390,000 active; AID 504339; further: potency means the concentration at half of the fitted maximal effect; on the % scale 0 is the no-effect control and ±100 the full control effect; nearly all actives have a fitted effect of over 50% in size
# BAZ2B inh – inhibitors of human BAZ2B bromodomain | Q9UIF8 | AlphaScreen BAZ2B-H3K14Ac peptide displacement | Potency, µM (doses to about 114 µM), for the others: at the top dose activity change, negative = inhibition, actives largely listed as inhibitors | 4.4% of 360,000 active | AID 504333; further: potency means the concentration at half of the fitted maximal effect; on the % scale 0 is the no-effect control and ±100 the full control effect; nearly all actives have a fitted effect of over 60% in size
#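 AlphaScreen luminescence quantifies BAZ2B engagement of H3K14Ac peptide; the protein and biotinylated peptide are both at 50 nM final, buffer PBS pH 7.4 with 0.01% Tween-20, all steps at room temperature.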
# HP1b chromo inh – HP1-beta chromodomain-methylated histone interaction inhibition; Potency, µM (top dose mostly 114 µM), inactives show top-dose activity change, negative = inhibition, most hits filed as inhibitors; 0.56% of 390,000 active; AlphaScreen HP1-beta / biotin-H3K9me3 peptide binding; P83916; further: potency means the concentration at half of the fitted maximal effect; nearly all actives have a fitted effect of over 70% in size
#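 AlphaScreen: HP1-beta (50 nM) preformed 30 min with biotin-H3(1-18)K9me3 peptide (50 nM) in PBS pH 7.4, 0.01% Tween-20. Compound added for 30 min at RT, then streptavidin donor/nickel chelate acceptor beads (10 ug/mL) for 30 min.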
# CtBP-E1A blk – blocks the CtBP interaction with E1A. AlphaScreen GST-E1A/His-CtBP binding, 1536-well; stronger effect = lower value. activity change, % (no concentration beside the values). 0.49% of 340,000 active. AID 651724; in the data active means activity change below about -65%; inconclusive means mostly about -30% to -63%; further: on the % scale 0 is the no-effect control and ±100 the full control effect
#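 Steps: dispense buffer (Tris pH 8.0, NaCl 300 mM, TCEP 1 mM, BSA, Tween 20); add 5X protein mix (GST-E1A, His-CtBP, 125 nM each); pin 23 nL compound; 2 h at 37 °C, dark; add 5X beads (50 ug/mL); 1 h; read.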
# Starred values were filed as active, the others as inactive; ? = inconclusive; / = not tested or not shown; [ ] = another dose, or the depositor's remark. Hits are enriched below; roughly 10% of the tested compounds scored in any of these assays. Unless noted, the call rests on the fitted dose curve; in most records, active means well fitted inhibition curve with a large enough effect; inconclusive means small, poorly fitted or top-dose-only effect; inactive means no such curve, though single readings can be large or run the other way.
SMILES,Six1-Eya2 inh,G9a inh,JMJD2A Tudor inh,BAZ2B inh,HP1b chromo inh,CtBP-E1A blk
Cc1ccc(S(=O)(=O)N(C)/N=C/c2ccc(N(C)C)cc2)cc1,-14,18µM*,22µM*,25µM*,40µM*,-11
CCOCCCn1c(=N)c(C(=O)NC(C)c2ccccc2)cc2c(=O)n3cccc(C)c3nc21 (stereo not drawn),/,-64%[59 µM],1%,9%,37%,/
CC1(C)Cc2c(sc3ncn(N)c(=N)c23)CO1,-5,14%[59 µM],-11%,-1%,14%,-5
Cc1c(C)c2cc(Cl)c(O)c(CN(C)C)c2oc1=O,5,-2%[12.7 µM],18µM*,-1%,-1%,7
COc1ccc(C(=O)O)cc1NC(=S)NC(=O)/C=C/c1ccc(C(C)C)cc1,0,?,79µM*,50µM*,6%,-3
CCN(CC)S(=O)(=O)c1ccc2oc(Nc3ccc(OC)cc3OC)nc2c1,-16,-7%,-17%,?,18%,11
O=C(NNS(=O)(=O)c1ccccc1[N+](=O)[O-])c1cccc(Br)c1,3,-5%,11µM*,-20%,21%,9
O=C(Nc1sc2c(c1C(=O)NCC1CCCO1)CCC2)c1cc(=O)c2cc(Cl)ccc2o1 (stereo not drawn),/,-4%[59 µM],-7%,-15%,11%,/
COc1ccccc1C(=O)NC(CCSC)C(=O)NCCCSc1ccccc1 (stereo not drawn),-13,56µM*,-34%,?,-12%,-4
Cc1ccc(OCC(=O)Nc2ccc3c(c2)ncn3C)cc1,-8,/,12%,/,20%[57 µM],4
CCOC(=O)Cn1c(CN2CCN(C(=O)c3ccco3)CC2)nc2c1c(=O)n(C)c(=O)n2C,-21,-3%,8%,-1%,44%,-22
CN(C)S(=O)(=O)c1ccc(S(=O)(=O)N(CC(=O)Nc2ccccc2)CC2CCCO2)cc1 (stereo not drawn),10,32µM*,-5%,-5%,21%,-3
CN1CCc2c(n(CC(O)CNCc3ccccc3)c3ccccc23)C1=O (stereo not drawn),-1,50µM*,-10%,-26%,35%,/
CC1=C(C(=O)Nc2ccccc2)C(c2ccc(C)o2)n2c(s/c(=C\c3ccco3)c2=O)=N1 (stereo not drawn),-9,?,-13%,50µM*,19%,-2
NC(=S)NN=Cc1nccc2ccccc12,-81*,/,18µM*,/,-6%[57 µM],-94*
Cc1nc2c3ccccc3nc(NNC(=O)CCC(=O)N3CCN(c4ccccc4)CC3)n2n1,11,-10%,-5%,-15%,27%,/
CCOC(=O)Cc1nnc(NC(=O)C(CC)Sc2nncn2C)s1 (stereo not drawn),6,9%[59 µM],-14%,?,24%,-3
CCc1ccc(N2CCn3c2nc2c3c(=O)n(C/C=C/c3ccccc3)c(=O)n2C)cc1,/,2%[59 µM],-13%,0%,9%,/
CCOC(=O)C(=O)NNc1ccc(C)cc1,-1,?,-6%,3%,30%,-13
O=C(NCc1ccco1)c1ccc(-c2ccc(Cl)cc2)o1,-21,50µM*,-35%,?,-13%,-8
C#CCOCCOCCOCCNc1nc(N2CCN(C(=O)[C@H]([C@@H](C)CC)n3cc(CCCCN)nn3)CC2)nc(N2CCN(C(=O)[C@H](CCCCN)n3cc(CC(C)O)nn3)CC2)n1 (stereo partly drawn),0,-37%[2.33 µM],-34%,?,23%,5
Cc1ccc(C)c(NC(=S)NCCc2c[nH]c3ccccc23)c1,-24,?,?,45µM*,?,?
CCc1ccc(-n2cc(-c3ccc([N+](=O)[O-])cc3)[nH]c2=S)cc1,0,?,-24%,-36%,9%,-3
COc1ccc(C2/C(=C(\O)c3ccc4c(c3)OCCO4)C(=O)C(=O)N2Cc2cccnc2)cc1 (stereo not drawn),1,-95%,3%,-5%,44%,/
COc1ccccc1/C=C/C(=C1/C(=O)N(c2ccccc2)N=C1C)c1ccc(C)cc1,-6,?,2.8µM*,2.8µM*,2.5µM*,0
SMILES,Six1-Eya2 inh,G9a inh,JMJD2A Tudor inh,BAZ2B inh,HP1b chromo inh,CtBP-E1A blk
COc1ccc(CNC(=O)CCCN2C(=O)COc3ccc(C)cc32)cc1,/,48%[59 µM],-14%,27%,66%,/
CCN1C(=O)/C(=c2\o/c(=C3\C=Cc4ccccc4N3CC)c(=O)n2CC)SC1=S,-19,?,?,/,-34%,6
Cc1c(C(=O)N2CCCCCC2)c(S(=O)(=O)NCc2ccccc2)c(C)n1C,/,3%[59 µM],-16%,-16%,15%,/
Cc1sc2ccc3sccc3c2[n+]1C,4,3.5µM*,20µM*,?,4%,3
CC1CCN(C(=O)c2cccc(NC(=O)c3nsc4ccccc34)c2)CC1,/,-4%[59 µM],?,0%,20%[57 µM],/
COc1ccc(C2=CC3=C(Br)C(=O)C(C)(OC(=O)c4ccc(Cl)nc4)C(=O)C3=CO2)cc1 (stereo not drawn),2,-36%[59 µM],79µM*,56µM*,50µM*,26
CCOC(=O)CNC(=O)C1CCCN(c2ncccn2)C1 (stereo not drawn),-83*,-1%[59 µM],-19%,9%,1%,?
Cc1onc(-c2ccccc2Cl)c1C(=O)Nc1nc2ccc(S(C)(=O)=O)cc2s1,2,-2%[59 µM],-8%,4%,13%,-10
O=C(CNC(=O)c1cccc(F)c1)N/N=C/c1cc(Br)ccc1OC(=O)/C=C/c1ccco1,-88*,?,-18%,-36%,1%,-88*
CC1(C)Cc2c(sc(NC(=O)C(=O)NCCCN3CCOCC3)c2C#N)CO1,6,22µM*,2%,-20%,22%,/
Cc1ccc(CNC(=O)CN2C(=O)C3(SCC(=O)N3c3ccc(F)c(F)c3)c3ccccc32)cc1 (stereo not drawn),/,-8%[59 µM],-27%,4%[57.1 µM],-6%,/
COc1cc(C(c2c(C)[nH][nH]c2=O)c2c(C)[nH][nH]c2=O)ccc1OC(C)C,2,-42%,-6%,?,37%,5
Cc1ccc(CNC(=O)C2CCN(S(=O)(=O)c3cccs3)CC2)cc1,4,-2%,89µM*,8%,8%,7
[O-]/C(=C(\C(=S)NCc1ccc2c(c1)OCO2)[n+]1ccccc1)c1ccc(Cl)s1,-18,28µM*,-33%,45µM*,-10%,-17
CCCSc1nc2c(cnn2-c2ccc(C)c(C)c2)c(=O)[nH]1,-7,2%,-5%,1%,13%,-17
CCOC(=O)Cn1c(=O)oc2cc(S(=O)(=O)Nc3ccc(N(CC)CC)cc3C)ccc21,-14,40µM*,?,?,0%,?
NC(=S)NNc1cc(Cl)cc(Cl)c1,-6,?,35µM*,-36%,-19%,1
COc1ccccc1-n1c(=S)[nH]c2c(sc(=S)n2-c2ccccc2)c1=O,-19,-7%,?,-16%,23%,-27
Nc1nc2sc3c(c2cc1C(=O)N1CCOCC1)CCCC3,-5,?,14µM*,-39%,6%,-1
Cc1cc(NC(=O)c2cnn(-c3ccccc3)c2-n2cccc2)ccc1Br,/,-3%[59 µM],-2%,-36%,24%,/
COc1cc(CN2CCN(Cc3ccc(C)cc3)C(CCO)C2)cc(OC)c1O (stereo not drawn),3,45µM*,-25%,-15%,10%,0

# High-throughput results (PubChem)
